Common to all, as to experiment: NCI-60 one-dose screen, 48 h (100 = growth as untreated, 0 = no growth, -100 = all killed)
Holding throughout (conditions): 10 µM unless noted

For assay [1], the system named is NCI-H23 lung.
Assay [2] deals with NCI-H226 lung.
The test system of assay [3] is NCI-H322M lung.
Assay [4] concerns HOP-62 NSCLC.
Assay [5] has as its system NCI-H460 lung.
The subject of assay [6] is HOP-92 NSCLC.
Assay [7] deals with NCI-H522 lung.
The subject of assay [8] is 786-0 renal.
Assay [9] concerns COLO 205 colon.
In assay [10] the test system is A549/ATCC NSCLC.

Experimental findings from PubChem BioAssay (NCI) are described below.

This is part of a sample that, as a whole, favours compounds with a hit. Of some 83,000 tested, about 20% had one in any assay.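 Growth was measured after 48 h exposure to one concentration of compound in 96-well plates. Values under 10 count as active.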 A number with no mark means an inactive call. Active and inactive are the calls of the source.

For `C#CCC(C(=O)OCC)C(=O)OCC`, the growth is 100% in assay [1]; 98.5% in assay [2]; 100% in assay [3]; 102% in assay [4]; 109% in [5]; 108% in assay [6]. In addition, the growth in [7] was 99.1%; in assay [8], 107%; in assay [9], 105%.

Consider `CC(C)C1=NOC(=O)C1=Cc1cn(-c2ccccc2)nc1-c1cccc([N+](=O)[O-])c1`, for which the growth in assay [1] was 91.9%; in assay [2], 102%; in assay [3], 98.1%; in assay [4], 99.1%; in assay [5], 87.9%; in assay [6], 88.8%. For the same compound, the growth in assay [7] was 74.7%; in [8] it was 76.7%; in [9] it was 109%.

Take `O=C1NC(=O)C(Cc2ccccc2)(Cc2ccccc2)N1`: the growth in assay [1] is 101%; in assay [2], 90.4%; in [4], 84.9%; in assay [5] it was 104%; in assay [6] it was 87.5%; in assay [7] it was 97.5%. In addition, the results for the growth in assay [10], in assay [8] and in assay [9] were 102%, 90.9% and 107%, respectively.

For `Cc1ccc(-c2cc(-c3ccc(C)cc3)nc(N3CCN(CCNc4ccnc5cc(Cl)ccc45)CC3)n2)cc1`, the growth was 41.7% in [1]; 18% in assay [2]; 55.7% in [3]; 41.6% in assay [4]; 6.78% (active) in assay [5]; -12.7% (active) in [6]. In addition, the results for the growth in assay [7], in assay [8] and in [9] were 59.6%, -38.8% (active) and 10.9%, respectively.

Take `CCN(CC)CCCC(C)Nc1c2ccc(C)cc2nc2ccc(OC)cc12` (centres undefined): the growth in assay [1] is 41.8%; in assay [2], 42.4%; in [3], 10.9%; in assay [4] it was 45%; in assay [5], -44.3% (active); in assay [6], 40.8%. Besides, the growth in [7] is 51.1%; in [10] it was 14.7%; in assay [8] it was 33%; in assay [9], -40.4% (active).

As to `N#C/C(=C(/O)CCCO)c1nc2ccccc2c(=O)[nH]1`, the growth in [1] was 91.2%; in assay [2], 93.7%; in assay [3], 105%; in assay [4] it was 99%; in assay [5], 111%; in [6], 84.9%. For the same compound, the growth is 95% in assay [7], 102% in assay [8] and 130% in assay [9].

`Cc1ccc(NC(=O)N[C@@H](Cc2cc(F)cc(F)c2)C(=O)N[C@@H]2C(=O)N3CCC[C@H]3C(=O)N3CCOC[C@H]3C(=O)N[C@@H](C)C(=O)N3C[C@H](C)C[C@H]3C(=O)O[C@H]2C)cc1`: the growth was 33.5% in [1]; 30.5% in assay [2]; 62.2% in assay [3]; 26.7% in assay [4]; 26.4% in assay [5]; 39.4% in [6]. For the same compound, the growth in assay [7] is 37.7%; in [8], 34.1%; in assay [9], 10% (active).

Take `CCN1CCN(CC(=O)Nc2nc3ccc(NCc4ccc(Cl)cc4)cc3s2)CC1`: the growth was 69.2% in [1]; 60% in assay [2]; 77.6% in assay [4]; 54.7% in assay [5]; 31.6% in assay [6]; 86.3% in assay [7]. In addition, the growth was 61.5% in assay [10], 73% in assay [8] and 23.8% in assay [9].

As for `Nc1ccc(Cl)c([N+](=O)[O-])c1`, the growth in [1] is 111%; in [2], 101%; in assay [3] it was 106%; in [4], 101%; in assay [5] it was 104%; in assay [6], 94%. The growth in assay [7] is 87.5%; in assay [8], 107%; in assay [9], 107%.

In the case of `CCCCN(CC)CC(CC)Nc1cc(OC)cc2cccnc12` (centres undefined), the growth is 113% in assay [1]; 107% in assay [2]; 110% in [3]; 110% in assay [4]; 110% in [5]; 89.4% in assay [6]. The growth in [7] is 118%; in assay [8] it was 107%; in [9], 119%.

Consider `CSc1nc(N)c(N=Nc2ccc(S(=O)(=O)Nc3nnc(C)s3)cc2)c(=O)[nH]1`, for which the growth in assay [1] is 107%; in [2] it was 100%; in assay [3], 109%; in [4], 104%; in [5] it was 106%; in [6], 108%. Moreover, the growth is 103% in [7], 114% in assay [8] and 96.3% in assay [9].

Take `COc1ccc(C2CC(c3cc(OC)c(OC)c(OC)c3)=NN2C(C)=O)cc1OCC(=O)Nc1nc2ccc(C(F)(F)F)cc2s1` (centres undefined): the growth is 67.3% in assay [1]; 40.2% in assay [2]; 79.6% in assay [3]; 57.1% in assay [4]; 67.6% in assay [5]; -3.98% (active) in assay [6]. Also, the growth is 66.6% in [7], 60.1% in assay [8] and 85% in [9].

Turning to `COc1cccc(-c2[nH]c(=S)ncc2C(=O)c2ccccc2)c1`, the growth in assay [1] is 97%; in assay [2], 102%; in assay [3], 99.9%; in assay [4], 78.8%; in [5], 91.9%; in [6], 102%. For the same compound, the growth was 70.9% in assay [7], 100% in [8] and 84.7% in assay [9].

`Clc1ccc2nc(-c3ccc(-c4ccc(/C=N/NC5=NCCN5)cc4)s3)cn2c1`: the growth is 106% in [1]; 94.9% in assay [2]; 98.3% in [3]; 98.6% in assay [4]; 100% in assay [5]; 76.5% in [6]. Also, the values for the growth in assay [7], in assay [8] and in [9] were 106%, 95.5% and 107%, respectively.

As for `O=C(CSc1nc2ccc([N+](=O)[O-])cc2[nH]1)Nc1cccc(Cl)c1`, the growth in assay [1] was -2.48% (active); in assay [2], 12.9%; in assay [3], 62.4%; in assay [4], 35%; in assay [5] it was 25.3%; in assay [6], -27.9% (active). Moreover, the results for the growth in assay [7], in assay [8] and in assay [9] were 4.64% (active), 28.6% and 26.4%, respectively.

`C=C(C)[C@@H]1CC[C@]2(C)[C@H](CC[C@@H]3[C@@H]([C@@](C)(O)CCC=C(C)C)CC[C@]32C)[C@@]1(C)CCC(=O)N1CCN(C)CC1`: the growth is -72% [100 µM] (active) in assay [1]; -72% [100 µM] (active) in assay [2]; -97.5% [100 µM] (active) in assay [3]; -93% [100 µM] (active) in [4]; -82.2% [100 µM] (active) in [5]; -89.9% [100 µM] (active) in assay [6]. Moreover, the growth in assay [7] was -81.1% [100 µM] (active); in [8], -92.7% [100 µM] (active); in assay [9], -80.8% [100 µM] (active).

On to `O=S(=O)(NCCCNc1nccc(-c2c(-c3cccc(F)c3)nc3occn23)n1)c1cccc2ccccc12`, for which the growth in [1] was 63.9%; in [2], 36.3%; in assay [3], 64.6%; in [4] it was 74.4%; in [5] it was 18.7%; in assay [6], 63.9%. Moreover, the values for the growth in assay [7], in assay [8] and in [9] were 51.1%, 46.5% and -18.1% (active), respectively.
